Source: the supplement of paper PMC8728848
Shown is part of a subset that was picked to be rich in the strongest signals.

Key:
Assay in all cases: glycan array binding signal (z-score within array); higher = stronger binding
Details in all cases: glycan notation: IUPAC condensed, linker removed
[1] = target: Gal(b1-4)GlcNAc(b1-2)Man(a1-3)Man(b1-4)GlcNAc(b1-4)GlcNAc
Summary of the method: (§1)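 The binding signal is a Z-score computed within each array and averaged over linkers. Arrays of the same protein sequence at different concentrations or buffers were also averaged together. Data originate from 3228 arrays in the Consortium for Functional Glycomics database, kept only where the protein sequence was available.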

[2] = target: Gal(b1-4)GlcNAc(b1-2)Man(a1-3)[GlcNAc(b1-4)][Gal(b1-4)GlcNAc(b1-2)Man(a1-6)]Man(b1-4)GlcNAc(b1-4)GlcNAc
Summary of the method: as §1

[3] = target: Gal(b1-4)GlcNAc(b1-2)[Gal(b1-4)GlcNAc(b1-6)]Man(a1-6)[Gal(b1-4)GlcNAc(b1-2)Man(a1-3)]Man(b1-4)GlcNAc(b1-4)[Fuc(a1-6)]GlcNAc
Summary of the method: as §1

[4] = target: Gal(b1-4)GlcNAc(b1-3)Gal(b1-4)GlcNAc(b1-3)GalNAc
Summary of the method: as §1

[5] = target: Gal3S(b1-4)[Fuc(a1-3)]GlcNAc
Summary of the method: as §1

Gal3S6S(b1-4)GlcNAc6S = target: Gal3S6S(b1-4)GlcNAc6S
Summary of the method: as §1

Gal6S(b1-4)GlcNAc6S = target: Gal6S(b1-4)GlcNAc6S
Summary of the method: as §1

GlcA(b1-6)Gal = target: GlcA(b1-6)Gal
Summary of the method: as §1

[6] = target: GlcNAc(a1-6)Gal(b1-4)GlcNAc
Summary of the method: as §1

[7] = target: GlcNAc(b1-2)Man(a1-3)[GlcNAc(b1-4)][GlcNAc(b1-2)Man(a1-6)]Man(b1-4)GlcNAc(b1-4)[Fuc(a1-6)]GlcNAc
Summary of the method: as §1

[8] = target: GlcNAc(b1-3)Gal(b1-4)GlcNAc(b1-3)Gal(b1-4)GlcNAc(b1-3)Gal(b1-4)GlcNAc(b1-2)Man(a1-3)[GlcNAc(b1-3)Gal(b1-4)GlcNAc(b1-3)Gal(b1-4)GlcNAc(b1-3)Gal(b1-4)GlcNAc(b1-2)Man(a1-6)]Man(b1-4)GlcNAc(b1-4)[Fuc(a1-6)]GlcNAc
Summary of the method: as §1

[9] = target: GlcNAc(b1-3)[GlcNAc(b1-4)][GlcNAc(b1-6)]GlcNAc
Summary of the method: as §1

[10] = target: Man(a1-2)Man(a1-6)[Man(a1-3)]Man(a1-6)[Man(a1-2)Man(a1-2)Man(a1-3)]Man
Summary of the method: as §1

[11] = target: Man(a1-3)[Man(a1-6)]Man(a1-6)[Man(a1-3)]Man
Summary of the method: as §1

[12] = target: Neu5Ac(a2-3)Gal(b1-4)GlcNAc(b1-3)Gal(b1-4)[Fuc(a1-3)]GlcNAc
Summary of the method: as §1

[13] = target: Neu5Ac(a2-3)Gal(b1-4)[Fuc(a1-3)]GlcNAc(b1-3)Gal(b1-4)[Fuc(a1-3)]GlcNAc(b1-3)Gal(b1-4)[Fuc(a1-3)]GlcNAc
Summary of the method: as §1

[14] = target: Neu5Ac(a2-3)Gal(b1-4)[Fuc(a1-3)]GlcNAc6S
Summary of the method: as §1

[15] = target: Neu5Ac(a2-6)Gal(b1-4)GlcNAc
Summary of the method: as §1

[16] = target: Neu5Ac(a2-6)Gal(b1-4)GlcNAc(b1-2)[Neu5Ac(a2-6)Gal(b1-4)GlcNAc(b1-4)]Man(a1-3)[GlcNAc(b1-4)][Neu5Ac(a2-6)Gal(b1-4)GlcNAc(b1-2)[Neu5Ac(a2-6)Gal(b1-4)GlcNAc(b1-6)]Man(a1-6)]Man(b1-4)GlcNAc(b1-4)GlcNAc
Summary of the method: as §1

[17] = target: Neu5Ac(a2-6)Gal(b1-4)GlcNAc(b1-3)Gal(b1-4)GlcNAc
Summary of the method: as §1

[18] = target: Neu5Ac(a2-6)Gal(b1-4)GlcNAc(b1-3)GalNAc
Summary of the method: as §1

[19] = target: Neu5Ac(a2-8)Neu5Ac(a2-8)Neu5Ac(a2-8)Neu5Ac(a2-3)[GalNAc(b1-4)]Gal(b1-4)Glc
Summary of the method: as §1

[20] = target: Neu5Ac9Ac(a2-3)Gal(b1-4)GlcNAc
Summary of the method: as §1

[21] = target: Neu5Gc(a2-8)Neu5Gc(a2-3)Gal(b1-4)GlcNAc
Summary of the method: as §1

B1: CFEM-PPl (Pichia pastoris), F2QPV1 (protein)
chain: AVATPPACLLACAAEVVKESSDCDALNNIQCICENEGSAIHACLESTCPDGLSSTALQSFEDVCESVGTEANLDE
Q: With B1 as the binder, how does the “glycan array binding signal (z-score)” value [1] read?
A: -0.158

Q: What about the “glycan array binding signal (z-score)” value [2] of the same binder?
A: -0.371

Q: What about the “glycan array binding signal (z-score)” value [3] of the same binder?
A: 0.199

Q: What about the “glycan array binding signal (z-score)” value [4] of the same binder?
A: -0.058

Q: What about the “glycan array binding signal (z-score)” value [5] of the same binder?
A: -0.308

Q: And the “glycan array binding signal (z-score)” value (Gal3S6S(b1-4)GlcNAc6S)?
A: -0.019

Q: And the “glycan array binding signal (z-score)” value (Gal6S(b1-4)GlcNAc6S)?
A: 0.881

Q: And the “glycan array binding signal (z-score)” value (GlcA(b1-6)Gal)?
A: 1.49

Q: And the “glycan array binding signal (z-score)” value [6]?
A: 1.68

Q: And the “glycan array binding signal (z-score)” value [7]?
A: -0.286

Q: What about the “glycan array binding signal (z-score)” value [8] of the same binder?
A: -0.05

Q: And the “glycan array binding signal (z-score)” value [9]?
A: -0.262

Q: What about the “glycan array binding signal (z-score)” value [10] of the same binder?
A: -0.274

Q: What about the “glycan array binding signal (z-score)” value [11] of the same binder?
A: -0.201

Q: What about the “glycan array binding signal (z-score)” value [12] of the same binder?
A: -0.181

Q: What about the “glycan array binding signal (z-score)” value [13] of the same binder?
A: -0.258

Q: What about the “glycan array binding signal (z-score)” value [14] of the same binder?
A: -0.175

Q: What about the “glycan array binding signal (z-score)” value [15] of the same binder?
A: -0.156

Q: And the “glycan array binding signal (z-score)” value [16]?
A: -0.31

Q: What about the “glycan array binding signal (z-score)” value [17] of the same binder?
A: -0.404

Q: And the “glycan array binding signal (z-score)” value [18]?
A: -0.218

Q: And the “glycan array binding signal (z-score)” value [19]?
A: -0.099

Q: And the “glycan array binding signal (z-score)” value [20]?
A: -0.318

Q: And the “glycan array binding signal (z-score)” value [21]?
A: -0.14
